The structures appear in SMILES notation. Values joined by “and” are separate entries in the source; they are usually repeats but may differ in a detail not shown here. Identical values can stand only once. The source holds several records for some structures; these can differ, active in one and inactive in another. Active and inactive are the calls of the source. The calls were made as follows: active = hit-call score of the fitted dose curve at least 0.9, where 1 is the maximum; inactive = score below 0.9.

Chain of Hypoxia-inducible factor 1-alpha (Homo sapiens) (Q16665 whole entry, looked up): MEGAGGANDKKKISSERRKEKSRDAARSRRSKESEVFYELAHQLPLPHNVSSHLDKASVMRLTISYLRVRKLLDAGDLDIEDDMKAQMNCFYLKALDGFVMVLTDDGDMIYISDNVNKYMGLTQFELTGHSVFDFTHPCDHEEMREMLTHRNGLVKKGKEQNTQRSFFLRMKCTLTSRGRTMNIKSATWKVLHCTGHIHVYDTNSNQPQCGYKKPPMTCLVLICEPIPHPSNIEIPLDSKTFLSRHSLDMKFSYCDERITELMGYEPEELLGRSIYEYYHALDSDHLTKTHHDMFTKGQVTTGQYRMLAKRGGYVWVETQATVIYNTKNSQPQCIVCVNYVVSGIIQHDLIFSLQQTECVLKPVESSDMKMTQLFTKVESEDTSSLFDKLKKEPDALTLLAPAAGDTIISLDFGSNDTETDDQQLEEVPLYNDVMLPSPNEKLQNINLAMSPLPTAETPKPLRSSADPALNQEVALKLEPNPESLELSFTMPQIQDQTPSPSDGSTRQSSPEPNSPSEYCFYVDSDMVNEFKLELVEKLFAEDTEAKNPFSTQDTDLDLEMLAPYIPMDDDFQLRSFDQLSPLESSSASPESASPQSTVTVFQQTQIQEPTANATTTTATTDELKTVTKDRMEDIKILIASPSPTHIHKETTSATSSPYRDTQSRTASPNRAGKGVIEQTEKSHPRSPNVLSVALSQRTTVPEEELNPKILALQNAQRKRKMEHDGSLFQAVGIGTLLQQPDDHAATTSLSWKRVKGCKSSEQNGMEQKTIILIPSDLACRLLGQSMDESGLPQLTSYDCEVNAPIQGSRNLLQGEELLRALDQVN

For this assay, the target named is Hypoxia-inducible factor 1-alpha (Homo sapiens) (UniProt Q16665). The experiment in a line: ATG_HIF1a_CIS: Attagene CIS-FACTORIAL HepG2 Assay for human Hypoxia Inducible Factor 1 (HIF1A) (AID 2282951). Particulars: HepG2 Attagene cis-factorial HIF1a reporter transcription; actives raise or lower the signal. The method, then:
ATG_CIS is a cell-based, multiplexed-readout assay that uses HepG2, a human liver cell line, with measurements taken at 24 hours after chemical dosing in a 24-well plate.ATG_HIF1a_CIS is one of 52 assay component(s) measured or calculated from the ATG_CIS assay. It is designed to make measurements of mRNA induction, a form of inducible reporter, as detected with fluorescence intensity signals by Reverse transcription polymerase chain reaction (RT-PCR) and Capillary electrophoresis technology.Data from the assay component ATG_HIF1a_CIS was analyzed into 1 assay endpoint. This assay endpoint, ATG_HIF1a_CIS, was analyzed with bidirectional fitting relative to DMSO as the negative control and baseline of activity. Using a type of inducible reporter, measures of mRNA for gain or loss-of-signal activity can be used to understand the reporter gene at the transcription factor-level as they relate to the gene HIF1A. Furthermore, this assay endpoint can be referred to as a primary readout, because this assay has produced multiple assay endpoints where this one serves a reporter gene function. To generalize the intended target to other relatable targets, this assay endpoint is annotated to the dna binding intended target family, where the subfamily is basic helix-loop-helix protein.
Human liver HepG2 cells are transiently transfected with multiple reporter transcription units (MRTUs) in 6-well plates using FuGene 6 reagent (Roche; 3 ml FuGene/1 mg DNA). The MRTU constructs are regulated by a cis-regulating element (promoter). […] A major difference between the CIS and TRANS system is that in CIS activities of endogenous TFs are measured, whereas the TRANS assay evaluates changes in activities of exogenous, chimeric NR-Gal4 proteins. […] At the end of 24 hour incubation, total RNA was isolated using TriZol reagent (Invitrogen). The isolated RNA is then reverse-transcribed using oligo(dT) primer and Mo-MLV reverse transcriptase (Invitrogen) with DNAse I (Ambion) treatment for 30 min. The one-tenth of the produced cDNA was amplified by PCR using Taq DNA polymerase (Invitrogen) and two reporter sequence-specific primers. The PCR products were fluorescently labeled by primer extension with 6-arboxyfluorescein (6-FAM) 5'-labeled reporter sequence-specific primer (2 min at 95 C, 20 s at 68 C and 10 min at 72 C) and these products were digested with 5U of HpaI (New England Biolabs) for 2h at 37 C. The fragments were purified using Qiaquick PCR columns (Qiagen), analyzed on an ABI 3130xL genetic analyzer (Applied Biosystems) with peak positions identified by using a set of X-rhodamine (ROX)-labeled MapMarker1000 molecular weight standards (BioVentures). The raw capillary electrophoresis data was processed using Attagraph software (Attagene).
With `CCC(C)(C)c1ccc(O)c(C(C)(C)CC)c1`, the outcome was inactive.

On to `C[C@@H]1C[C@@H]([C@H](O)CC2CC(=O)NC(=O)C2)C(=O)[C@@H](C)C1`, for which the AC50 is 119 nM (active) and 22.9 µM (active); the compound was called inactive.

In the case of `C=C(C)C#N`, the compound was classed as inactive.

For `O=C(O)C(F)(F)C(F)(F)C(F)(F)C(F)(F)C(F)(F)C(F)(F)C(F)(F)C(F)(F)C(F)(F)C(F)(F)F`, the result was inactive and the AC50 is 23.2 µM (active).

On to `C[C@H]1CCCC(=O)CCC/C=C/c2cc(O)cc(O)c2C(=O)O1`, for which the compound was called inactive.

In the case of `Cn1sc(Cl)cc1=O`, the compound was called inactive.

In the case of `Fc1ccc(C2(Cn3cncn3)OC2c2ccccc2Cl)cc1` (stereo not given), the result was inactive.

For `CCOC(=O)/C=C(C)/C=C/C[C@@H](C)CCCC(C)C`, the AC50 was 24.4 µM (active).

Regarding `ClC1(Cl)C2(Cl)C3(Cl)C4(Cl)C(Cl)(Cl)C5(Cl)C3(Cl)C1(Cl)C5(Cl)C24Cl` (stereo not given), the result was inactive.

On to `ClC1=C(Cl)[C@]2(Cl)[C@H]3[C@H]([C@H]4C=C[C@H]3C4)[C@@]1(Cl)C2(Cl)Cl`, for which the AC50 is 4.66 µM (active).

As for `ClC1=C(Cl)[C@]2(Cl)[C@@H]3[C@@H](Cl)[C@@H](Cl)C[C@@H]3[C@@]1(Cl)C2(Cl)Cl`, the call was inactive.

`Oc1c(I)cc(I)cc1I`: the AC50 was 41.9 µM (active).

In the case of `CCNc1nc(NC(C)(C)C)nc(SC)n1`, the result was inactive.

As to `CC(=O)C(Cl)C(=O)N(C)C` (stereo not given), the compound was classed as inactive.

As to `CC(=O)c1cc(C(C)(C)C)cc2c1CCC2(C)C`, the call was inactive.

For the compound `O=C(O)Cc1ccccc1`, the result was inactive.

In the case of `COP(=S)(OC)Oc1ccc(S(=O)(=O)N(C)C)cc1`, the outcome was inactive.

Turning to `CCCCOCCOC(C)=O`, the compound was called inactive.

Regarding `CNC`, the outcome was inactive.

As for `CCC(C)c1cccc(C(C)CC)c1O` (stereo not given), the compound was classed as inactive.

For `C=CC(=O)N(C)C`, the compound was classed as inactive.

Consider `CCOP(=S)(OCC)Oc1nc(Cl)c(Cl)cc1Cl`, for which the outcome was inactive.

Take `CCOP(=O)(CN(CCO)CCO)OCC`: the call was inactive.

In the case of `ClCc1cccnc1`, the call was inactive.

For the compound `O=C1CCCN1`, the call was inactive.

For the compound `COc1cc(-c2ccc(N)c(OC)c2)ccc1N`, the result was inactive.

On to `c1cc[c]([Hg][c]2ccccc2)cc1`, for which the result was inactive.

Turning to `CCCCCCCCSC(=O)Oc1cc(Cl)nnc1-c1ccccc1`, the call was inactive.

For `O=C(Cc1ccccc1)c1ccccc1`, the call was inactive.

As for `O=C(O)C(F)(F)C(F)(F)C(F)(F)C(F)(F)C(F)(F)C(F)(F)F`, the result was inactive.

Consider `CCOP(=S)(OCC)SCSP(=S)(OCC)OCC`, for which the call was inactive.

Regarding `CCCCCCCCCl`, the call was inactive.

As to `O=C(Nc1ccc2[nH]ccc2c1)c1cc2cc(F)ccc2n1Cc1cccc(F)c1`, the call was inactive.

For `Cc1ccc(N)cc1Cl`, the compound was classed as inactive.

For `O=P(O)(O)CN(CP(=O)(O)O)CP(=O)(O)O`, the call was inactive.

In the case of `O=Cc1cccc(Oc2ccccc2)c1`, the compound was classed as inactive.

In the case of `OCc1ccco1`, the compound was called inactive.

Take `COC[C@H](C)N(C(=O)CCl)c1c(C)csc1C`: the result was inactive.

For the origin of these results see PubChem BioAssay (EPA / NIEHS).
